An excerpt weighted towards active compounds, which were near 3.3% of everything screened.
AmpC inh detg: qHTS Inhibitors of AmpC Beta-Lactamase (assay with detergent). Potency, µM (highest dose often 114 µM), inactives show top-dose activity change, negative = inhibition, most hits filed as inhibitors. P00811. hit rate 0.041% among 370,000. AmpC hydrolysis of nitrocefin, absorbance 480 nm, 0.01% Triton;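 further: 0% = no-compound wells and -100% = no-enzyme wells; nearly all actives have a fitted effect of over 25% in size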
Target sequence (P00811 whole entry, looked up): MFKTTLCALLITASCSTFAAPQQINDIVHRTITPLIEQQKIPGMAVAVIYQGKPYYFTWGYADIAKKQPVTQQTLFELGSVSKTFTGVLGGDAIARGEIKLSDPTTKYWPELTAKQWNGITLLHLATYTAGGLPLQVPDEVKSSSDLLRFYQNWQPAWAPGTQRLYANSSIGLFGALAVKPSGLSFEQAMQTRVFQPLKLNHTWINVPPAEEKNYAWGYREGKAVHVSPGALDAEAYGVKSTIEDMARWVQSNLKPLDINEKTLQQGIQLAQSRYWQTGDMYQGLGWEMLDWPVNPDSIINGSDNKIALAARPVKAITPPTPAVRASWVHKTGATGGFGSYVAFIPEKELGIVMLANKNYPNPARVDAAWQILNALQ
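20 mM phosphate pH 7.0 + 0.01% (detergent screen) or 0.0001% Triton X-100; 5.3 nM AmpC reagent; cpd preinc 15 min RT; nitrocefin (800 uM stock) to start; A480 q20 s × 4 min; Activity was normalised to no-enzyme and no-compound control wells.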
Sm TGR inh: qHTS Assay for the Inhibitors of Schistosoma Mansoni Peroxiredoxins. Schistosoma mansoni thioredoxin glutathione reductase (TGR), Q962Y6. purified TGR, DTNB reduction, TNB absorbance 405 nm. Potency, µM (series often up to 114 µM), without a hit: top-dose activity change, negative = inhibition, most hits filed as inhibitors. hit rate 3% among 360,000. AID 485364, 2010; further: nearly all actives have a fitted effect of over 60% in size
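First, TGR (20 nM dispensed) and NADPH were mixed with compound. Second, a 15 min room-temperature incubation followed. Third, further NADPH and then DTNB were added to start the reaction. Finally, TNB absorbance was monitored kinetically.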
AmpC inh no detg: qHTS Inhibitors of AmpC Beta-Lactamase (assay without detergent); P00811; AmpC nitrocefin hydrolysis, absorbance 480 nm, 0.0001% Triton; Potency, µM (titrated, usually from 57.1 µM), for inactives: top-dose activity change, negative = inhibition, usual class: inhibitors; hit rate 0.52% among 330,000;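 further: plate controls were no compound for no effect and no enzyme for full effect; nearly all actives have a fitted effect of over 20% in size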
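AmpC (5.3 nM in the dispensed reagent) in 20 mM phosphate pH 7.0 with 0.01% (detergent screen) or 0.0001% Triton X-100 was preincubated with compounds for 15 min at room temperature. Nitrocefin was then added from an 800 uM solution, and hydrolysis was followed at 480 nm.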
* marks the source's active call; other numbers are inactive results; ? = inconclusive; · = no result shown; [ ] = remark or other dose. The call rests on the fitted dose curve; in most records, active means well fitted curve in the direction sought with a large enough effect; inconclusive means small, poorly fitted or top-dose-only effect, or another doubt; inactive means no such curve, though single readings can be large; an effect the other way counts as inactive or inconclusive. Unless noted, on the % scale 0 is the no-effect control and ±100 the full control effect; potency means the concentration at half of the fitted maximal effect.

SMILES | AmpC inh detg | Sm TGR inh | AmpC inh no detg
CCOc1ccc2c(c1)nc(SCC(=O)c1cccs1)n2C | -7.5% | ? | -26.6%
O=C(COCc1cc(-c2ccc3c(c2)OCO3)on1)NCc1ccc(F)cc1 | 13.1% | 1.7% | ·
CCCC1C2CN(C(C)C)CC=C2C(C#N)=C(N)C1(C#N)C#N (configuration not stated) | ? | 17.8µM* | -21.4%
Nc1ccc(-c2nc3ccc(N)cc3o2)cc1 | -10.3% | 5.2% | -20.2%
Cc1ccc2nc3c(nc2c1C)CCCC3 | 4.1% | -5.8% | 13.5%
COC(=O)C1=C(C)N(Cc2ccccc2)C(=S)N[C@H]1CCc1ccccc1 | ? | -13.0% | -29.5%
O=C(NCCc1ccccc1)c1cnc2sc(N3CCCCCC3)nn2c1=O | 1.1% | -3.4% | ·
O=C(CSCc1cnn(-c2ccccc2)c1-n1cccc1)NCc1ccc(F)cc1 | 10.2% | 9.0% | ·
Oc1c(CN2CCN(c3ccccn3)CC2)cc(Cl)c2cccnc12 | -9.8% | ? | 32.2%
COc1ccc(NC(=O)c2cc(-c3ccc(C)c(C)c3O)n[nH]2)cc1Cl | ? | -2.0% | 17.8µM*
CCC(=O)N1CCc2cc(Br)cc(S(=O)(=O)CCC(=O)N3CCN(c4ccccc4OC)CC3)c21 | -8.2% | -12.9% | ·
COc1c(-c2ccc(O)c(O)c2)oc2cc(O)cc(O)c2c1=O | 0.3% | 28.2µM* | -51.4%
CCCn1c2ccccc2c2cnn(CC(=O)N(Cc3ccccc3)C(C)C)c(=O)c21 | 3.3% | 2.8% | ·
O=C(NCC1(c2ccccc2)CCCC1)C(=O)Nc1cccc(Br)c1 | 17.4% | 2.2% | ·
CCOC(=O)N1CCc2c(sc3c2c(=O)n(-c2ccc(CC)cc2)c(=O)n3Cc2ccc(F)cc2Cl)C1 | 7.6% | -0.8% | ·
Cc1ccc(-c2cc(-c3ccc(F)cc3)nc(N)c2C#N)o1 | 2.2% | 5.62µM* | -52.4%
O=C(O)/C=C/c1ccc([N+](=O)[O-])o1 | -1.9% | 28.2µM* | -13.8%
CCc1sc(Nc2ccc(C)cc2Br)nc1-c1cc2cccc(OC)c2oc1=O | -1.0% | -0.9% | ·
CCn1nc(C)c2c(-c3ccccc3)cc(=O)n(C(C)C(=O)NCc3ccccc3OC)c21 (configuration not stated) | 11.0% | -1.7% | ·
Cc1ccc(C)c(/C(O)=C2/C(=O)C(=O)N(CCN3CCOCC3)C2c2ccc(C)o2)c1 (configuration not stated) | -13.7% | ? | 1.0%
CCOC(=O)N/N=C\c1ccc([N+](=O)[O-])o1 | ? | -29.1% | -28.6%
O=C1NC(=O)N(c2ccc(Cl)cc2)C(=O)/C1=C\c1ccc(Sc2nc3ccccc3[nH]2)o1 | -7.5% | 8.91µM* | 17.8µM*
COc1ccc(-n2ccnc(NCCc3ccccc3)c2=O)cc1OC | -2.8% | 3.6% | ·
Cc1c(C(=O)OCC2CCCO2)[nH]c2c1C(=O)CC(c1ccco1)C2 (configuration not stated) | -0.5% | ? | -18.1%
COc1ccc(C(=O)N/N=C/c2ccc(N3CCOCC3)s2)cc1OC | -7.2% | -29.4% | -11.5%
SMILES | AmpC inh detg | Sm TGR inh | AmpC inh no detg
Cc1cccc(NC(=O)c2cc3c(=O)n4cccc(C)c4nc3s2)c1C | 18.3% | 0.2% | ·
COc1ccc(OC)c(S(=O)(=O)N2CCC(n3c(C)nc4cccnc43)CC2)c1 | 3.1% | 6.0% | ·
O=C(NC(=S)Nc1ccc(N2CCOCC2)cc1)c1cncc(Br)c1 | ? | 12.6µM* | -50.5%
COc1cccc(Cn2cc(C(=O)c3ccc(Cl)cc3)c(=O)c3ccccc32)c1 | -2.0% | 30.5% | ·
CN1C(=O)C(=Cc2ccc(N3CCOCC3)o2)C(=O)N(C)C1=S | -0.4% | 1.7%[57.1 µM] | -14.7%
CC(=O)C(Sc1nc(N(C)C)nc(N(C)C)n1)C(=O)Nc1ccccc1 (configuration not stated) | ? | 4.7% | -9.1%[2.29 µM]
COc1ccc(NC(=O)c2noc3c2CCCC3)cc1Cl | 28.7% | 9.8% | ·
COc1ccc2c(c1)Sc1ccccc1N2 | ? | 22.4µM* | -27.5%
NC(=O)c1c(NC(=O)CSc2nnc(-c3ccco3)n2-c2ccccc2)sc2c1CCC2 | -5.6% | 22.4µM* | -4.1%
O=S(=O)(NCCc1cn2ccsc2n1)c1ccc(Cl)cc1 | 1.7% | 35.5µM* | ·
CCCCOc1ccc(CNC(=O)C2CCCN(c3nnc(-n4c(C)ccc4C)s3)C2)cc1 (configuration not stated) | -1.1% | -35.5% | ·
CC(=O)c1cccc(Nc2cc(C)nc3nc(-c4ccccc4C)nn23)c1 | 2.6% | -7.0% | ·
O=C(Cn1c(=O)oc2cc(S(=O)(=O)N3CCCC3)ccc21)N1CCN(c2ccccc2F)CC1 | -2.0% | 2.8% | -3.3%
Cc1ccc(CNC(=O)CN(c2ccc(Cl)cc2Cl)S(=O)(=O)c2ccccc2)cc1 | -3.2% | -10.9% | ·
COc1ccccc1N1CCN(c2ncccc2-c2nc(-c3ccc(Cl)cc3)no2)CC1 | 1.0% | -6.8% | ·
CC(=O)c1c(C)c(C)c2n1CCn1c(C)ccc1-2 | 2.0% | 12.6µM* | 0.5%
O=C(O)c1ccc(CN2C(=O)c3cccc4c([N+](=O)[O-])ccc(c34)C2=O)cc1 | 0.1% | 17.8µM* | -19.1%
Cc1ccnc(SCc2cn3c(C)cc(C)nc3n2)n1 | 6.9% | -2.2% | -5.9%
COC(=O)Sc1nnc(-c2ccc(Br)cc2)o1 | 2.0% | 44.7µM* | -14.9%
Cc1ccc(CN2CCN(/N=C/c3ccc(O)c(O)c3)CC2)cc1 | ? | 31.6µM* | -18.0%
Cc1ccc(C(=O)CCNc2ccc(Br)cc2)o1 | -6.8% | ? | ·
Cc1ccccc1NCC(=O)N/N=C/c1c(C)c(C(=O)c2ccc(Cl)cc2)n2ccccc12 | -14.8% | -14.5% | ?
COC(=O)c1ccc(NC(=O)CC2C(=O)N(c3cccc(C)c3)C(=O)N2C2CCCC2)cc1 (configuration not stated) | 1.6% | -26.8% | ·
NC(N)=NS(=O)(=O)c1ccc(NC(=S)Nc2ccc(F)cc2)cc1 | -0.6% | 0.0% | -5.3%
Cc1cc(C)cc(NC(=O)CSc2nc3c([nH]c4ccccc43)c(=O)n2-c2ccc(F)cc2)c1 | 3.8% | 2.5% | ·
Cc1ccc(N=c2c([N+](=O)[O-])nn(-c3ccccc3)n2O)c(C)c1 | -11.0% | 31.6µM* | -53.5%
COc1ccc(NC(=O)CSc2ncc3c(n2)-c2ccccc2N(Cc2ccc(C)cc2)S3(=O)=O)cc1Cl | -1.9% | -2.9% | ·
Cc1cc(-c2ccc(N=Nc3c(S(=O)(=O)O)cc4cc(S(=O)(=O)O)cc(N)c4c3O)c(C)c2)ccc1N=Nc1c(S(=O)(=O)O)cc2cc(S(=O)(=O)O)cc(N)c2c1O | 12.6µM* | -9.2% | -51.9%
C=CCn1c(SCC(=O)NCc2ccco2)nnc1-c1ccc2ccccc2n1 | -5.7% | 15.8µM* | 23.4%

High-throughput results deposited in PubChem BioAssay by National Center for Advancing Translational Sciences (NCATS).
